Among all 69,000 compounds or so, about 8,600 (12%) showed an effect of 50% or more. For the sample, strong results were picked, then their nearest neighbours and some compounds at random.
The molecules below were run on Plasmodium berghei (assay: Screen against P. berghei liver stage (PbLuc), transformed with Luciferase, at 10uM). Conditions: tested at 10 uM.
Format: functional, HepG2

Compound	INHIBITION [%]
CC(CN1CCCC1=O)NC(=O)Nc1cccnc1-n1cccn1 (configuration not stated)	4.66
CCn1cnnc1C1CCN(C(=O)c2cnc3ccccc3n2)CC1	21.3
CN(CC1CCN(CCO)CC1)CC(O)c1ccc(F)cc1 (configuration not stated)	34.1
CN1CCN(Cc2cccnc2)C(=O)C12CCN(Cc1ccco1)CC2	32.1
NC(=O)[C@@H]1Cc2ccccc2N1C(=O)C1CC(c2ccccc2)=NO1 (some centres not stated)	-13.6
Cc1nccc(CNC(=O)Nc2cc(C(F)(F)F)c[nH]c2=O)n1	8.38
Cc1cc(-c2cc(-c3cc(CC(=O)O)cs3)nc(N)c2C#N)oc1C	33.9
CCc1ccccc1OCCNCCc1c[nH]cn1	51.3
OC1(CNCCCN2CCCc3ccccc32)CNCCOC1 (configuration not stated)	45.9
CNc1ncc(CN(C)c2nc(C)c3ccc(S(C)(=O)=O)cc3n2)cn1	-9.54
O=C1CCN(C(=O)c2ncoc2-c2ccco2)c2ncccc2N1	15.1
Cc1ccc(C)c(C(C(=O)O)N2CCCN(Cc3ccccn3)CC2)c1 (configuration not stated)	0.139
CCN(Cc1ccoc1)c1ncc(S(N)(=O)=O)s1	20.8
COc1ccc(C(=O)Nc2c(C)nn(C(C)C)c2C)cc1	10
O=C1CC(c2cccnc2)C2(CCN(C(=O)c3ccncc3)CC2)N1 (configuration not stated)	33.5
COc1ccccc1C1(CNc2snc(Cl)c2C#N)CCOCC1	53.4
CCN(C(=O)COC)C(c1cccnc1)c1ccc2c(c1)CCO2 (configuration not stated)	51.8
Cc1cnc(CN2CCCC(c3cc(C)[nH]n3)C2)cn1 (configuration not stated)	35.9
CC(C)NC(=O)N1CCC2(COCc3cnc(N4CCOCC4)nc32)C1 (configuration not stated)	-18.4
CC(C)CN1C(=O)CC(N2CCN(c3ccc(F)cc3)CC2)C1=O (configuration not stated)	54
Cc1noc(C)c1CSC1CCCN(c2cnn(C)c2)C1=O (configuration not stated)	-41.9
Cc1cc(C)n(CC2CN(CC(=O)Nc3ccncc3)CCO2)n1 (configuration not stated)	44.3
O=C(CCNC(=O)c1ccoc1)Nc1cc(F)ccc1F	24.8

Compound	INHIBITION [%]
O=C(C1CCS(=O)(=O)CC1)N1CCC(c2ccc(F)cc2)C1 (configuration not stated)	-9.51
O=C1NC2(CCN(Cc3ccccc3Cl)CC2)CC1c1ccccc1 (configuration not stated)	68.4
CN1CCN(C2CCN(Cc3noc(-c4ccccc4)n3)CC2)C1=O	8.11
Clc1snnc1CN1CCCC(Cn2cncn2)C1 (configuration not stated)	62.1
Cc1nc(O)cc([C@@H]2CN(C(=O)C3CC3)C[C@H]2c2ccccc2F)n1	60.55
CN(C)c1ccc(CNC2=NCCCN2)cc1	75.8
Cc1occc1C(=O)N1CCCN(Cc2nccn2C)CC1	23.7
N#Cc1ncn(CC(=O)Cc2c(F)cccc2Cl)n1	26.8
COc1ccc(C2SCC(=O)Nc3n[nH]cc32)c(OC)c1OC (configuration not stated)	32.5
NC(=O)C1CNCCN1C(=O)COc1ccccc1 (configuration not stated)	36
CCNc1cc2c(nn1)CCN(C(=O)c1cc3ccccc3o1)C2	17.4
CS(=O)(=O)N1CCOCC12CCN(c1nncs1)CC2	26.5
O=C(CS(=O)(=O)Cc1ccccc1)NC1CCCCNC1=O (configuration not stated)	5.7
CCC1=N[C@@]2(CC[C@@H]3CN(C(=O)NCC4CCCCC4)C[C@@H]32)C(=O)N1	47.4
CCC1CNCc2cc3c(C)ccc(C)c3nc2O1 (configuration not stated)	21.7
CN1CCN(C(=O)Cc2ccsc2)Cc2cccnc21	64.9
CCn1cc(CN2CCCN(C(=O)CCc3cccs3)CC2)cn1	11.4
Cc1cnc(N2CCC(OCCN3CCCCC3)C2)nc1C (configuration not stated)	54.5
O=C(C1SCCc2sccc21)N1CC(O)C1 (configuration not stated)	6.33
CC(C)(O)CN1CCN(C(=O)c2ccc(Cl)c3cccnc23)CC1	36.9
CCC(CC)c1nnc(NC(=O)NC(C)Cn2cccn2)s1 (configuration not stated)	27.4
Cn1ccnc1-c1nc(NC2CCCC2)ncc1-c1cccc(F)c1	63.8
Cc1cc(C)n(CC2CCCN2C(=O)Cc2c(C)nn(C)c2C)n1 (configuration not stated)	-43.5

Compound	INHIBITION [%]
CCOc1ncccc1C(=O)NC1CCCN(c2ncccn2)C1 (configuration not stated)	-39.7
CC(NC(=O)NCCCc1n[nH]c(N)c1C#N)c1cccs1 (configuration not stated)	58.2
c1cncc(CCc2nc(C3CC3)nn2-c2ccc3c(c2)OCCO3)c1	50.1
Cc1nc(CNC(=O)NC(C)c2ccc3c(c2)OCCCO3)cs1 (configuration not stated)	1.04
Cc1cccc(CN2CCCC3(CCC(=O)N3CCN(C)C)CC2)n1 (configuration not stated)	-6.05
CC(=O)c1cccc(CN2CC(Oc3ccccc3C)C2)c1	52
O=C(CN1CCCCC1)N1CCC(c2cc(=O)n3c(n2)CCCCC3)C1 (configuration not stated)	-15.3
COCCN(Cc1ccccn1)C(=O)Nc1cccnc1-n1cccn1	9.4
COc1cn(CC(N)=O)c(CSc2nc(C)cc(C)n2)cc1=O	24
COCCN1CCN(Cc2csc(-c3cnn(C)c3)n2)CC1	7.75
Cc1nc(N(Cc2ccncc2)CC2CCCO2)c2ccsc2n1 (configuration not stated)	40.8
Cc1nnc(N2CCc3cnc(C(C)C)nc3C2)c(C#N)c1C	6.72
COCCn1cnc2ccc(NC(=O)c3ccc(OC)cc3)cc2c1=O	-13.6
Cn1cncc1CN1CCC2(CC1)COCCN(S(C)(=O)=O)C2	4.68
CCc1nc(CN2CCCC2c2c(C)nn(C)c2OC)no1 (configuration not stated)	33.8
Cc1ccc2oc(C(=O)N3CCCC(n4nc(C)nc4C)C3)cc2n1 (configuration not stated)	-2.95
Cc1ccc(-c2nn(-c3cccc(F)c3)cc2CN(CCO)CCO)o1	27.4
Cc1ccc2c(n1)N(CCN(C)C)CCN(C(=O)c1cccs1)C2	74.2
COCCN(Cc1cccc(O)c1)CC1CC1	45.2
CCOC(=O)CNC(=O)NCc1cccn1Cc1ccc(F)cc1	16.8
Cc1ccc2cccc(C(=O)NCC3CCN(C(C)C)C3)c2n1 (configuration not stated)	50.1
COCCNC(=O)NCc1ccc(-n2ccc(C(F)(F)F)n2)cc1	-42.1
Cc1ncsc1C(=O)NCCNc1cnccn1	60

Compound	INHIBITION [%]
CCS(=O)(=O)c1ccc(N2CCC(NC(=O)C3CCCCC3)CC2)cc1	37.7
CC(=O)N1CCC(C)(c2cc(C(=O)NCC(C)(C)C)nc(C)n2)CC1	37.9
N#CCCN(CCC#N)C(=O)c1cccc(N2CCNC2=O)c1	46.1
O=C(NCCn1ccnc1)N1CCN(Cc2cccnc2)CC1	-33.7
Cc1ccccc1CC1(CO)CCCN(c2ncnc3sccc23)C1 (configuration not stated)	87.9
Fc1ccc(CN2CC[C@H]3O[C@@H](COCC4CCOCC4)CC[C@H]32)cc1	56.3
NC(=O)CN(CC1CCOC1)C1CC1 (configuration not stated)	9.16
Cc1cncc(Oc2ccc(CO)cc2)n1	44.3
O=C(CO)N1CC2(CCN(c3ccccc3)C2)C1	-34.6
O=C(NCCc1ccccn1)N1CCOC(c2ccccc2Cl)C1 (configuration not stated)	-4.63
CSc1ccc(C(C(=O)O)N2CCOCC2)cc1 (configuration not stated)	41.2
CC(NC(=O)NCCNc1ncccn1)c1cccs1 (configuration not stated)	56.6
Cc1ccc(CN2CCC3(CCCN3S(C)(=O)=O)CC2)s1	25.8
Cc1noc(C(C)C)c1C(=O)NCCCN1CCNCC1	-18
COc1ccccc1OCCN1CCCCC1Cn1cncn1 (configuration not stated)	79.5
CN1CCN(Cc2cccnc2)C2(CCN(C3CCOCC3)C2)C1=O (configuration not stated)	-33.9
O=c1c2cn[nH]c2nc(SCCN2CCCC2)n1-c1ccccc1	17.7
CCNc1ccnc(NCC2(N(C)C)CCOCC2)n1	39
Cc1cc(CN2CC[C@H]3C[C@@H](c4nccs4)O[C@@H]3C2)no1	57.9
CC(O)CN1CCC(CNCc2ccc(OC(F)(F)F)cc2)CC1 (configuration not stated)	44.7
CCc1ccc(O)c(C(=O)N2CCN(CC(=O)N(C)C)CC2)c1	47.7
CCc1ccc(C(=O)N2CCC(c3nncn3CC)CC2)cc1	-3.16
CN(Cc1ccc2c(c1)OCO2)C(=O)c1ccc(=O)n(C)c1	42.7

Compound	INHIBITION [%]
CCN1CCN(c2ncc(-c3cc(C)no3)c(-c3ccco3)n2)CC1	11.5
CC(C)NC(=O)C1CN(C(=O)CCc2ccccc2)CC12CCOCC2 (configuration not stated)	20.9
Cc1ccc(CN(CCCn2ccnc2)Cc2cc(F)ccc2F)s1	88.1
Cc1cc(C(=O)N2CC[C@@H](O)[C@@H]2Cc2ccccc2)no1	2.58
CCc1nnc(Nc2cccc(C3CCN(C)CC3)n2)s1	12.3
CCn1nccc1S(=O)(=O)N1CCC2(CCCN(C(C)C)C2=O)C1 (configuration not stated)	33
Cc1ccc(-c2nc(CN(C)C3CCS(=O)(=O)C3)cs2)o1 (configuration not stated)	57.7
Cn1ccnc1C1CCCN(C(=O)c2cc(F)cc(F)c2)C1 (configuration not stated)	48.2
Cc1c(Cl)cccc1N1CC(c2nnc(N)s2)CC1=O (configuration not stated)	35.8
CN1CCC(c2cccc(-c3ccc(C(=O)O)cc3)n2)CC1	15.5
CC(=O)N1N=C(c2cccs2)OC1C(=O)NCCc1cccc(Cl)c1 (configuration not stated)	25.3
Cn1cncc1CNC1CC2(CCN(CC3CC3)CC2)c2ccccc21 (configuration not stated)	45.2
CCn1ncc2c1C(COC)CN(Cc1ccco1)C2 (configuration not stated)	39.2
COCC(=O)N1CCC2(CC1)CC(COC)N(Cc1ccccn1)C2 (configuration not stated)	26.7
Cc1cc(C)c(CNC(=O)N2CCCC2c2ccc(F)cc2)c(=O)[nH]1 (configuration not stated)	34.7
Cn1ncc2ccc(C3CCCN(Cc4cccs4)C3)nc21 (configuration not stated)	20.74
c1cc(CN2CCCn3nnc(COCC4CC4)c3C2)ccn1	42.1
CCC(=O)N1CCc2c(O)nc(C3CCCCN3C(=O)C3CC3)nc2C1 (configuration not stated)	-7.6
Cc1ccoc1C(=O)N1CC[C@H]2[C@@H]1CCC(=O)N2c1cccnc1	-7.38
Cc1cc(-c2cnn(CCNC(=O)c3cnn(C)c3)c2C2CC2)on1	10

Reference: ChEMBL document CHEMBL4513216, “Probing the Open Global Health Chemical Diversity Library for Multistage-Active Starting Points for Next-Generation Antimalarials” (ACS Infect Dis, 2020)
